Source: article PMC5540273 (PLoS ONE, 2017)

Assays:
Details in all cases: concentration: 1 μM,replicates: in singlicate; n = 1
[1] = tested on: RPS6KA4(Kin.Dom.1-N-terminal)
[2] = tested on: RPS6KA4(Kin.Dom.2-C-terminal)
[3] = tested on: RPS6KA5(Kin.Dom.1-N-terminal)
[4] = tested on: RPS6KA5(Kin.Dom.2-C-terminal)
[5] = tested on: T1, RSK1(Kin.Dom.1-N-terminal)
T1 construct: gene RPS6KA1

[6] = tested on: T2, RSK1(Kin.Dom.2-C-terminal)
T2 construct: gene RPS6KA1

[7] = tested on: T3, RSK2(Kin.Dom.1-N-terminal)
T3 construct: gene RPS6KA3

[8] = tested on: T4, RSK2(Kin.Dom.2-C-terminal)
T4 construct: gene RPS6KA3

[9] = tested on: T5, RSK3(Kin.Dom.1-N-terminal)
T5 construct: gene RPS6KA2

[10] = tested on: T6, RSK3(Kin.Dom.2-C-terminal)
T6 construct: gene RPS6KA2
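Further: KINOMEscan kinase panel screen.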

SMILES | %Inh [1] [%] | %Inh [2] [%] | %Inh [3] [%] | %Inh [4] [%] | %Inh [5] [%] | %Inh [6] [%] | %Inh [7] [%] | %Inh [8] [%] | %Inh [9] [%] | %Inh [10] [%]
COc1ccc(C[C@@H](CN)NC(=O)c2cc(Br)c(-c3ccnc4[nH]ccc34)s2)cc1.Cl.Cl [GSK1389063] | 68 | 59 | 87 | 21 | 42 | 0 | 90.8 | 0 | 63 | 15
CC(C)N1C(=O)Cc2cc(Nc3ncc(C(F)(F)F)c(NCc4cccc(S(C)(=O)=O)c4)n3)ccc21 | 0 | 24 | 0 | 22 | 21 | 19 | 56 | 2 | 39 | 26
Cc1cc(C(=O)Nc2ccc(Oc3ccc4nc(NC(=O)C5CC5)cn4n3)cc2)nn1-c1ccccc1 | 20 | 0 | 0 | 6 | 0 | 0 | 0 | 49 | 0 | 6
CNC(=O)c1ccccc1Sc1ccc2c(/C=C/c3ccccn3)n[nH]c2c1 | 0 | 0 | 0 | 0 | 0 | 0 | 0 | 0 | 11 | 6
CN(C)CC(O)COc1ccc(Nc2nccc(-c3cnn4nc(N5CCOCC5)ccc34)n2)cc1 (centres unmarked) [GW767488] | 0 | 53 | 0 | 0 | 23 | 49 | 62 | 1 | 20 | 37
Cc1occc1-c1nc(N)c(OC[C@@H](N)Cc2c[nH]c3ccccc23)cc1-c1cc2c(C)n[nH]c2cn1 [GSK1660450] | 7 | 0 | 72 | 0 | 26 | 18 | 98.1 | 24 | 87 | 0
O=C(NCCNc1ccnc(NCc2ccc(F)cc2)n1)c1cc2ccccc2s1 [GSK1379944] | 28 | 0 | 24 | 0 | 11 | 0 | 0 | 18 | 20 | 0
C=CC(=O)Nc1cc2c(Nc3ccc(F)c(Cl)c3)ncnc2cc1OCCCN1CCOCC1 [GW781483] | 7 | 3 | 0 | 0 | 0 | 0 | 33 | 24 | 17 | 11
Cl.Cl.Nc1nc(-c2ccc3c(N)n[nH]c3c2)cc(N2CCCC(NC(=O)c3ccccc3)C2)n1 (centres unmarked) [GSK2286775] | 0 | 0 | 0 | 4 | 20 | 10 | 6 | 0 | 32 | 16
C[C@H]1Oc2cc(cnc2N)-c2c(nn(C)c2C#N)CN(C)C(=O)c2ccc(F)cc21 | 3 | 0 | 16 | 1 | 0 | 0 | 0 | 0 | 5 | 14
Cl.Cl.NC[C@H](CC1CCCCC1)NC(=O)c1cc(Br)c(-c2ccnc3[nH]ccc23)s1 [GSK1581427] | 56 | 5 | 50 | 13 | 26 | 64 | 49 | 5 | 38 | 0
Cl.Oc1cc(-c2nc(-c3ccccc3)[nH]c2-c2ccncc2)ccc1Cl [SB-386023] | 0 | 13 | 1 | 0 | 4 | 23 | 0 | 0 | 0 | 0
CN(C)CCOc1ccc(-c2cc(-c3c[nH]nc3-c3ccccn3)ccn2)cc1 [GW835314] | 0 | 17 | 8 | 1 | 0 | 40 | 21 | 16 | 84 | 10
O=C(NCCCN1CCOC1=O)c1cnc(NCc2cc(Cl)ccc2Cl)nc1NC1CCCC1 | 10 | 0 | 15 | 8 | 8 | 6 | 2 | 16 | 67 | 13
Cc1ccc2c(-c3ccncc3)c(-c3ccc(F)cc3)nn2c1.Cl [GW461484] | 18 | 0 | 0 | 15 | 0 | 52 | 0 | 1 | 1 | 0
CCN(CC)CCOc1ccc(Nc2ncc3cc(-c4c(Cl)cccc4Cl)c(=O)n(C)c3n2)cc1 [SB-601273] | 0 | 0 | 0 | 36 | 19 | 51 | 45 | 47 | 29 | 0
Cc1ccc(-n2nc(C(C)(C)C)cc2NC(=O)Nc2ccc(OCCN3CCOCC3)c3ccccc23)cc1 [GW839464] | 23 | 0 | 2 | 18 | 100 | 0 | 0 | 0 | 54 | 4
NC(=O)c1cc(-c2ccccc2)cc2c(C3CCNCC3)c[nH]c12 [GSK301362] | 16 | 0 | 12 | 4 | 8 | 0 | 0 | 54 | 27 | 0
Nc1nc(Nc2ccccc2)cc(-c2ccc3c(N)n[nH]c3c2)n1 [GSK2225749] | 0 | 51 | 15 | 17 | 0 | 0 | 20 | 22 | 7 | 4
CCN(CC)CCCCNc1ncc2cc(-c3c(Cl)cccc3Cl)c(NC(=O)NC(C)(C)C)nc2n1 | 0 | 16 | 8 | 0 | 0 | 13 | 0 | 0 | 0 | 14
Cc1n[nH]c2ccc(-c3cc(OC[C@@H](N)Cc4ccccc4)cnc3-c3ccoc3)cc12.O=C(O)C(F)(F)F.O=C(O)C(F)(F)F [GSK507358] | 0 | 0 | 42 | 1 | 4 | 0 | 17 | 0 | 12 | 16
CC(C)Nc1cc(-c2ccc3c(N)n[nH]c3c2)nc(N)n1 [GSK2221681] | 0 | 88 | 0 | 68 | 28 | 0 | 8 | 19 | 18 | 12
Cl.Cl.NC[C@H](Cc1ccc(C(F)(F)F)cc1)NC(=O)c1cc(Br)c(-c2ccnc3[nH]ccc23)s1 [GSK1487252] | 41 | 0 | 72 | 21 | 20 | 7 | 56 | 1 | 37 | 0
C[C@@H]1CCN(C(=O)CC#N)C[C@@H]1N(C)c1ncnc2[nH]ccc12 |  | 0 | 0 | 0 | 20 | 0 | 0 | 0 | 0 | 100
C[C@@H](Oc1cc(-c2cnn(C3CCNCC3)c2)cnc1N)c1c(Cl)ccc(F)c1Cl | 0 | 3 | 0 | 0 | 14 | 17 | 13 | 0 | 14 | 20
Cc1cc2cn[nH]c2cc1-c1cccc2c(N)c(C(N)=O)nnc12 | 92.6 | 12 | 51 | 2 | 48 | 15 | 58 | 0 | 26 | 2
CCn1c(-c2nonc2N)nc2c(C#CC(C)(C)O)nc(OCCN)cc21.Cl.Cl [GSK902056] | 0 | 79 | 23 | 38 | 0 | 0 | 10 | 22 | 19 | 0
